Measured values as given in PubChem BioAssay (NCI).
“And” between values parts separate entries of the source, which are not always exact repeats. Identical values can stand only once. Compounds without any hit were thinned out: in the full panel of roughly 83,000, 20% have a hit.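 Cells were grown in 96-well plates and exposed to the test compound at a single concentration for 48 hours; results are reported as percent growth, with values below 10 considered active.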 The source made the active and inactive calls.

Assays:
Assay in all cases: NCI-60 one-dose screen, 48 h (100 = growth as untreated, 0 = no growth, -100 = all killed)
Conditions in all cases: 10 µM unless noted
[1] = system: SK-MEL-2 melanoma
[2] = system: EKVX NSCLC
[3] = system: SN12C renal
[4] = system: UO-31 renal
[5] = system: TK-10 renal
[6] = system: ACHN renal
[7] = system: CAKI-1 renal
[8] = system: A498 renal
[9] = system: CCRF-CEM leukemia
[10] = system: MOLT-4 leukemia

Measured: growth

O=C(NNC(=O)c1ccc(OCc2nc3ccc(Cl)cc3[nH]2)cc1)Nc1ccc(Cl)c(Cl)c1
inactive: [1] 72.7% | [2] 91.9% | [3] 76.7% | [4] 84.7% | [5] 110% | [6] 106% | [7] 91.8% | [8] 182% | [9] 88.5% | [10] 94%

COc1ccc2c(c1)C(Sc1ccc(Cl)cc1)c1c(nc(N)c(C#N)c1N)O2 (stereo not given)
active: [9] -10.6% | [10] -1.37%
inactive: [1] 79.5% | [2] 43.8% | [3] 55.7% | [4] 26.5% | [5] 99.1% | [6] 60.1% | [7] 51.9% | [8] 84.4%

Cn1cc(-c2cc(N)n3nc(-c4c[nH]c5ccc(Cl)cc45)cc3n2)c2cc(Br)cnc21
inactive: [3] 42.5% | [8] 29%
active: [1] -49.9% | [2] 0.312% | [4] -39.3% | [5] -53.1% | [6] -76.3% | [7] -63% | [9] -66.1% | [10] -56.2%

CC(C)(C)OC(=O)N1C/C(=C\c2ccc(F)cc2)C(=O)/C(=C/c2ccc(F)cc2)C1
inactive: [5] 10% | [8] 97%
active: [1] -36.4% | [2] -52.6% | [3] -93.7% | [4] -73.5% | [6] -100% | [7] -37.4% | [9] -6.19% | [10] -7.57%

O=C(Cn1c(-c2ccccc2)nc2ccccc21)N=Nc1c(O)[nH]c2ccc(Cl)cc12
active: [2] 9.78% | [3] 5.72% | [4] 1.39% | [6] -47.3% | [8] -5.31%
inactive: [1] 17.6% | [5] 28.5% | [7] 13% | [9] 31.8% | [10] 27.4%

CC1=NN(C2=NC(=O)C(CC(=O)Nc3ccccc3C(F)(F)F)S2)C(c2ccc(N(C)C)cc2)C1 (stereo not given)
inactive: [1] 65.2% | [2] 48.5% | [3] 46.5% | [4] 41.6% | [5] 71.5% | [6] 35.8% | [7] 71% | [8] 79.2% | [9] 36.9% | [10] 28.4%

CNc1nc2ccccc2n2c(-c3ccc(O)c(O)c3)cnc12
active: [1] 3.66% | [3] 4.03% | [4] 1.12% | [6] 6.64% | [7] 3.52%
inactive: [2] 16.3% | [5] 62.8% | [8] 92.4% | [9] 14.9% | [10] 11%

O=C(c1ccc(Cl)cc1)C1[C@H](c2ccccc2Cl)[C@@H](c2ccccc2)NC12C(=O)Nc1ccc(Cl)cc12 (stereo not given in full)
active: [1] -87.1% | [2] -23.5% | [3] -90.4% | [4] -51.2% | [5] -0.422% | [6] -26.1% | [7] -20.2% | [8] -40.7% | [9] -6.99% | [10] -29.4%

CC1=C(C(=O)Nc2ccccc2)C(c2cccc3ccccc23)n2c(nc3ccccc32)N1 (stereo not given)
active: [7] 5.8%
inactive: [1] 99.7% | [2] 67.4% | [3] 18.5% | [4] 59% | [5] 81% | [6] 27.6% | [8] 102% | [9] 65.4% | [10] 67.5%

NS(=O)(=O)c1cccc(Nc2nc(SCC(=O)c3ccc(F)cc3)nc3ccccc23)c1
inactive: [2] 28% | [3] 15.8% | [4] 17.9% | [5] 44.6% | [6] 25.9% | [7] 21.9% | [8] 71.1%
active: [1] -47% | [9] 1.38% | [10] 2.93%

FC(F)(F)c1cc2c(Cl)ncnc2n1CCC1CCOCC1
active: [1] -91.2% | [4] -92.9% | [6] -44.2% | [9] -14.5% | [10] -38.4%
inactive: [2] 77% | [3] 40.7% | [5] 98.3% | [7] 80.3% | [8] 97.8%

COc1ccc(CCC2NCCc3c(Br)c4c(c(OC)c32)OCO4)cc1 (stereo not given)
active: [1] -16.9% | [10] 9.59%
inactive: [2] 24.4% | [3] 13.2% | [4] 21.1% | [5] 44% | [6] 15.5% | [7] 16.5% | [8] 79% | [9] 19.6%

O=C1Nc2ccccc2/C1=C\c1ccc(OCC(=O)c2ccc(Br)cc2)cc1
inactive: [1] 72.4% | [2] 65.6% | [3] 62.7% | [4] 48.5% | [5] 94.9% | [6] 70% | [7] 67.8% | [8] 100% | [9] 58.2%
active: [10] 8.54%

O=C(Nc1ccc(-c2ccc3c(c2)NC(=O)/C3=C\c2ccc[nH]2)cc1)Nc1cccc(Cl)c1
inactive: [3] 40.7% | [4] 10.5% | [8] 21.6% | [9] 13.7%
active: [1] -52.8% | [2] -19.6% | [5] -12.1% | [6] -19.6% | [7] -14.9% | [10] 5.1%

CS(=O)(=O)Nc1cc(-c2ccc3ncnc(N4CCc5cc(F)c(Cl)cc54)c3c2)cnc1Cl
inactive: [3] 19.3% | [9] 16.7%
active: [1] -31.6% | [2] -23% | [4] 5.68% | [5] -1.98% | [6] 9.43% | [7] -8.1% | [8] -36.5% | [10] -47.4%

CCCn1c(NC(=O)c2cccc(C(N)=O)c2)nc2cc(CN3CCCCC3)ccc21
inactive: [1] 115% | [2] 100% | [3] 89% | [4] 67.5% | [5] 92.6% | [6] 77.8% | [7] 53.3% | [8] 170% | [9] 94.7% | [10] 94.8%

Cc1cccc(/C=C/c2ccc(NC(=S)NCCCCN(C)C)cc2)c1
active: [1] -79.6% | [2] -90.5% | [3] -84.5% | [4] -93.2% | [5] -89.8% | [6] -100% | [7] -89.6% | [8] -83.7% | [9] -36.6% | [10] -16.1%

O=C(NC(=S)N1CCN(c2ncnc3c2cnn3-c2ccccc2)CC1)c1ccc(Br)cc1
inactive: [1] 87.4% | [2] 76.4% | [3] 48.4% | [4] 70.7% | [5] 127% | [6] 69.2% | [7] 47.8% | [8] 104% | [9] 81.2% | [10] 81.5%

C=CCSc1nnc(-c2ccc(-c3nc4ccccc4[nH]3)cc2)o1
inactive: [1] 95% | [2] 71.5% | [3] 83.8% | [4] 56.1% | [5] 87.7% | [6] 78.1% | [7] 63.9% | [8] 113% | [9] 32.6% | [10] 38.1%

CCOC(=O)c1ccc(NC(=S)NC(=O)c2cccc(NC(=O)c3ccc(C)cc3)c2)cc1
inactive: [1] 88.9% | [2] 74.7% | [3] 31% | [4] 63.9% | [5] 89.2% | [6] 75.5% | [7] 76.8% | [8] 105% | [9] 78.3% | [10] 70.4%

COc1ccc2[nH]c(=O)cc(-n3ncc(C(=O)/C=C/c4cc(OC)c(OC)c(OC)c4)c3C)c2c1
inactive: [2] 11% | [5] 40.9% | [7] 14.6%
active: [1] -28.3% | [3] 7.21% | [4] -36.2% | [6] -14.9% | [8] 0.493% | [9] -20.4% | [10] -7.45%

CN(C)CCCNC(=S)Nc1ccc(/C=C/c2ccc(Cl)cc2)cc1
active: [1] -85.4% | [2] -35.1% | [3] -100% | [4] -95.8% | [5] -87.9% | [6] -97.6% | [7] -77.3% | [8] -47.7% | [9] -16.9% | [10] 0.54%

COc1cc(C2CC(c3ccc(C(F)(F)F)cc3)=Nc3c(N)nc(N)nc3N2)ccc1Oc1nc(Nc2ccc(F)cc2)nc(N(C)C)n1 (stereo not given)
active: [10] 4.31%
inactive: [1] 59.9% | [2] 44.1% | [3] 50.7% | [4] 41.6% | [5] 65.4% | [6] 48.3% | [7] 40.9% | [8] 65.6% | [9] 69.4%

CC1(C)CC(=O)C2=C(C1)OC(N)=C(c1nc3ccccc3[nH]1)C2c1ccc(Cl)cc1 (stereo not given)
inactive: [1] 43.5% and 112% | [2] 57% and 100% | [3] 79.7% and 105% | [4] 71.2% and 86.4% | [5] 71.7% and 106% | [6] 62.4% and 106% | [7] 63.9% and 103% | [8] 66.9% and 149% | [9] 31.8% and 102% | [10] 17.6% and 103%

Cc1cc(C(NC(=O)C2CC3(CC(Nc4cccc5c4C(=O)N(C4CCC(=O)NC4=O)C5=O)C3)C2)c2ccc3c(c2)OC(F)(F)O3)c(O)c2ncccc12 (stereo not given)
active: [1] -4.6% | [2] 6.4% | [4] -5.11% | [6] 5.49% | [9] -7.69% | [10] 4.24%
inactive: [3] 14.1% | [5] 36.1% | [7] 10.6% | [8] 115%
